Compound activity as filed in PubChem BioAssay.
Rows were chosen to be rich in hits. Some 3.3% of all compounds tested hit in one or more screens of this group.
HCV inhibitor = HCV inhibition | Potency, µM (highest dose often 41.8 µM), for the others: at the highest dose activity change, negative = inhibition, most hits filed as inhibitors | hit rate 3.4% among 340,000 | Huh7.5.1 HCVcc-Cre infection, luciferase reporter, 44 h; active = well fitted inhibition curve with a large enough effect; inconclusive = small, poorly fitted or top-dose-only effect, or another doubt; inactive = no such curve, though single readings can be large or run the other way
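Whole-lifecycle infectious HCVcc-Cre system; cells 1,000/well, compound then virus (~0.5 moi) added 4 h after plating, 44 h culture. Luciferase read 15 sec following 15 min substrate incubation, room temp.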
Vaccinia Venus = vaccinia inhibition (Venus reporter). Vaccinia virus Venus reporter expression, fluorescence. Potency, µM (doses to about 36.5 µM), inactives show at the top dose activity change, negative = inhibition, usual class: inhibitors. hit rate 0.46% among 330,000. AID 720580; calls by dose curve; tested in A549 cells; note: nearly all actives have a fitted effect of over 30% in size
Vaccinia mCherry = inhibitors of vaccinia virus infection (mCherry reporter signal); AID 720579; Vaccinia virus mCherry reporter infection, fluorescence; hit rate 0.63% among 310,000; Potency, µM (highest dose often 36.5 µM), without a hit: at the top dose activity change, negative = inhibition, hits mostly inhibitors; calls by dose curve; tested in A549 cells; note: nearly all actives have a fitted effect of over 35% in size
Numbers without * were called inactive; i = inactive; ? = inconclusive; . = no result given; ! = a repeat was not active; [ ] = dose if it differs, or a comment. % is set by controls: 0 for no effect and ±100 for the full control effect; potency is the fitted concentration of half-maximal effect.

SMILES | HCV inhibitor | Vaccinia Venus | Vaccinia mCherry
COc1ccc(Nc2ncc(C(=O)N3CCN(Cc4ccccc4)CC3)c3ccccc23)cc1 | 10µM* | . | .
Cc1c(C(=O)OC2CCC(C)CC2)[nH]c2c1C(=O)CC(c1ccccc1Cl)C2 (stereo not drawn) | . | -19%[7.34 µM] | -19%[7.34 µM]
COc1ccc(OC)c(NC(=O)CC(=O)Nc2ccc3nc4n(c(=O)c3c2)CCCCC4)c1 | . | 5% | -5%
COc1ccc(NC(=S)NC(NC(=O)c2ccccc2Cl)C(Cl)(Cl)Cl)c([N+](=O)[O-])c1 (stereo not drawn) | ? | -22% | -10%
CCOC(=O)c1cccc(NC(=O)C2(S(=O)(=O)c3ccc(Cl)cc3)CC2)c1 | -23% | -20% | -24%
Cc1ccc(NCC(=O)N2CCN(S(=O)(=O)c3ccccc3)CC2)cc1F | 2% | -23% | -13%
CCCCc1nc(Cl)c(CO)n1Cc1ccc(-c2ccccc2-c2nnn[nH]2)cc1 | -10% | -3% | i
O=[N+]([O-])c1ccc2nc(CO)[nH]c2c1 | . | -16% | -19%
Cc1cc(C)cc(NC(=O)COC(=O)CC2CCCC2)c1 | -11% | -6% | -15%
CCCN1CNc2c(c(=O)[nH]c(=S)n2CCC)C1 | . | -5% | i
CN(C)S(=O)(=O)c1cc(NC(=O)COC(=O)CC2Sc3ccccc3NC2=O)ccc1Cl (stereo not drawn) | 10% | -4% | -4%
CCN1CCCC1CNC(=O)c1cnn(-c2nccc(-c3cc4ccccc4o3)n2)c1C1CC1 (stereo not drawn) | . | -23% | -23%
CCCCC(=O)Nc1nc(C)c(-c2csc(Nc3cc(OC)ccc3OC)n2)s1 | 10µM* | ? | 1.1µM*
COc1ccc2[nH]c(C(=O)N3CCc4ccccc4C3)c(C)c2c1 | 11µM* | . | .
OCCC1CN(Cc2cnc(-c3ccc(Cl)cc3)nc2)CCN1C1CCCCC1 (stereo not drawn) | 13µM* | . | .
O=C(CN(Cc1ccccc1)C(=O)CCC(=O)Nc1ccccn1)NCc1ccc(F)cc1 | -6% | -11% | i
Cc1ccc(SCC(=O)OCC(=O)NCCc2ccc(S(N)(=O)=O)cc2)c(C)c1 | 10% | -3% | -2%
CC(C)CC(N(C)C)C1(c2ccc(Cl)cc2)CCC1 (stereo not drawn) | 3.5µM*! | -12% | -2%
O=C(Nc1nc(-c2ccccn2)cs1)c1ccc(Br)s1 | 2.2µM* | . | .
COc1ccc(-c2cc(C#N)nc(N3CCNCC3)n2)cc1 | -20% | . | .
COc1ccccc1C1CN(Cc2cccc3nccnc23)Cc2ccccc2O1 (stereo not drawn) | . | -12% | -16%
COc1ccc2c(c1)-c1nc(-n3ncc(C(=O)N(C)CC4CCCN(C)C4)c3C)ncc1CC2 (stereo not drawn) | . | -2% | -15%
CCOC(=O)c1c(S(=O)(=O)N2CCN(c3cc(Cl)ccc3C)CC2)c(C)n(C)c1C | . | -14% | -24%
CCCCN(CC)CCNC(=S)Nc1ccc2nc(N3CCN(C)CC3)cc(C)c2c1 | 0.89µM* | ? | 13µM*
Cc1ccn(CCC(=O)NCC2Cc3cc(Cl)cc(-c4ccc5[nH]ccc5c4)c3O2)n1 (stereo not drawn) | . | -18% | -23%
SMILES | HCV inhibitor | Vaccinia Venus | Vaccinia mCherry
O=C(CSc1n[nH]c(-c2ccncc2)n1)Nc1ccc(Cl)c(Cl)c1 | 23% | -12% | -16%
C#CCOCCOCCOCCNc1nc(N2CCN(C(=O)CCCCCCCCCCNC(=O)[C@H]([C@@H](C)CC)n3cc(CCCCCN)nn3)CC2)nc(N2CCN(C(=O)CCCCCCCCCCNC(=O)[C@H](CCCCN)n3cc(CCCC(=O)O)nn3)CC2)n1 | 11µM* | ? | ?
COc1ccc(/C(C)=N/NC(=O)Cn2nc([N+](=O)[O-])cc2C)cc1 | -12% | -6% | i
O=C(Nc1ccc(F)cc1)Nc1ccccc1N1CCCCC1 | 11µM* | . | .
O=S(=O)(c1ccc(Cl)cc1)N1CCC(O)(CN2CCN(Cc3ccccc3)CC2)CC1 | 13µM* | ? | ?
CCOC(=O)c1c(C)c(-c2ccccc2)n(CC(=O)NCc2ccccc2)c1C | . | -19% | i
Clc1nc(NCc2cccs2)c2[nH]cnc2n1 | . | -26% | -30%
O=C(Nc1nc2ccc(Cl)cc2s1)C1CC1 | 8.9µM* | . | .
CCc1ccc(-c2cc3c(=O)n(CC(=O)N4CCCC4)nc(C)n3n2)cc1 | 9% | 5% | -7%
COc1ccc(O)cc1 | 0.79µM* | 21% | 27%
COc1ccccc1NC(=O)C1CCC(CNS(=O)(=O)c2ccc3c(c2)CC(C)N3C(C)=O)CC1 (stereo not drawn) | . | -26% | -28%
C/C=C/C(=O)OCC(=O)Nc1ccc(OC)c(Cl)c1 | 19% | 10µM* | 8.9µM*
CCn1c(=O)cc(SCC(=O)Nc2ccc(C)cn2)c2ccccc21 | ? | 10µM* | ?
O=C(NCc1ccccc1)c1cccc(COc2ccc(Cl)cc2)c1 | ? | -18% | -5%
COc1cc(OC)cc(C(=O)Nc2cccc(NC(=O)c3ccccc3)c2)c1 | 10µM* | -13% | -3%
COc1ccc2sc(N(CCN(C)C)C(=O)/C=C/c3cccs3)nc2c1 | 16µM* | . | .
COc1cccc(-n2cc(C(=O)NCc3ccccc3OC)c3ccccc3c2=O)c1 | . | -13% | -12%
CSc1nc2sc3c(c2c(=O)n1C)CCCC3 | 11µM* | -16% | -13%
CC(=O)Nc1cccc(OCCCNC(=O)c2ccc(C(C)(C)C)cc2)c1 | 10µM* | . | .
CC(C)CCc1noc(CN(C)CCC2CCOCC2)n1 | 8% | -17% | -3%
O=C(NCCc1ccc(Cl)cc1)C1CCC(CNc2nc(=S)[nH]c3ccccc23)CC1 (stereo not drawn) | 11µM* | -2% | -4%
CCn1cc(C(=O)O)c(=O)c2cc(F)c(N3CCNC(C)C3)c(F)c21 (stereo not drawn) | . | -3% | -7%
COc1ccc(C2NC(=O)CCC2[N+](=O)[O-])c(OC)c1OC (stereo not drawn) | 12% | . | .
COc1ccc2c(c1)-c1c(ssc1=S)C(C)(C)N2C(=O)CSC1=NCCS1 | 10µM* | . | .
Cc1ccc(Cl)cc1N1CCN(C(=O)c2noc(C)c2[N+](=O)[O-])CC1 | 10µM* | . | .
SMILES | HCV inhibitor | Vaccinia Venus | Vaccinia mCherry
COc1ccccc1Cn1c(CNS(=O)(=O)c2ccccc2Cl)nc2cccnc21 | . | -6% | -9%
CCOc1ccccc1-c1nc(-c2ccc(-c3ccccc3)nc2OCC)no1 | . | -12% | -4%
Cc1cc(C(=O)CSc2nc3ccc(Cl)cc3[nH]2)c(C)n1CC1CCCO1 (stereo not drawn) | 8.9µM* | -30% | ?
Cc1ccnc2c(Cl)ccc(Cl)c12 | . | -9% | -11%
COc1cc2nc(N3CCCCC3)nc(NC3CCN(Cc4ccccc4)CC3)c2cc1OC | . | -28% | -7%
COc1ccc(COC(=O)CCc2cc(OC)c(OC)c(OC)c2)cc1F | -11% | -3% | -8%
COc1ccc(S(=O)(=O)N2CCCCCC2)cc1NC(=O)CCc1cc(OC)c(OC)c(OC)c1 | -14% | . | .
O=C(COc1ccc(F)cc1Cl)Nc1ccc(N2CCOCC2)cc1N1CCOCC1 | 22µM* | -12% | -14%
Cc1ccccc1NC(=O)c1nc(SCc2ccccc2F)ncc1Cl | . | -18% | 24%
CCCNC(=O)Cn1ncc2c3ccccc3n(CCC)c2c1=O | . | -4% | -6%
Cc1ccc(NC(=O)Cn2c(=O)n(Cc3nc(C)no3)c(=O)c3cc4c(cc32)OCO4)cc1 | . | -5% | 6%
O=C(CSc1nccn1Cc1ccc(Cl)cc1)Nc1ccc2c(c1)OCCO2 | . | -10% | i
